Data taken from the supplement of paper PMC6555819.

system: RXRa homodimer (NR concentration 180 nM); experiment: PBM binding z-score (relative to random genomic background probes); higher = stronger binding; sequences stand for … in GC…GCGATTGACAGCGTAGAATGAAGG
How it was run: (§1)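 Binding z-scores were set against random background probes. The data came from custom Agilent 4×180K protein-binding microarrays carrying double-stranded probes with 34-nt variable regions, incubated 1 h with ligand-free nuclear receptor dimers. Partner-specific antibodies detected binding, and scanned fluorescence was regression-normalized.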

Row | Sequence | PBM binding z-score
1 | CGTCCAAGGTCATAGAAGGTCAGTGAAGACAGAT | 6.78
2 | CCTACTGGGCCATTCAGAGGTCATTGACCATATG | 3.98
3 | ACTGACAGGTGAGTGAAGGTAACTCAGCTGGACG | 0.3
4 | ATACCAAGGTGGTCGTGAGGTCGTTGATACTAAC | 1.53
5 | AGTACGAGGGCACGCTGAGTTGATAGCAGAGTAG | 1.2
6 | TCGAGTAGGTTACCACTGGGGCATTCAGCTTTCT | 0.129
7 | AGTACAGGGTCACTAGGCCAGAGTAGGTACGAAT | 5.43
8 | CCTCGGAGGACAGTAGGTCAGAGCTGTCCGCTTT | 0.614
9 | AATACAGGGTCACTAGGCCGGAGTAGGTACGAAT | 5.28
10 | TCTGCTAGGTCAGCTGGTCAGCTAACGAGCTGCC | 1.51
11 | GCTAGCAGGCCATCTGGGTCACTCAATGACGGGC | 0.806
12 | TGAATGAGGTTAAAAATCAGGGAACGTGGCGTCG | 2.24
13 | GTACTAAGGTGAATAGGTCGTTGATGAGTAGGCG | 2.22
14 | TCATATAGGTAATAGAGGTGAAAGTCGGCATCTA | 1.68
15 | TCTAGTAGATCAATAGAGGTTAAGAAAGTGCGCT | 1.56
16 | CCTACTGGGCCAAAGGTCATTCATTCCAATGCTC | 6.93
17 | AGTCAAAGTTCACTAAGTAACGTAAGATTCAGCT | 3.9
18 | ACTAGCAGACCAAGGGTCACTCAAGATTAGTCCG | 3.57

system: THRa:RXRa (NR concentration 90 nM, RXRa partner concentration 90 nM); experiment: as above
How it was run: as §1

Row | Sequence | PBM binding z-score
19 | CCTCGGAGGACAGAAGGTCAGAACTGTCCGCTTT | 1.85
20 | CCTTACGGGTCAAGGTTATAGCGCGGGTGGTACG | 2.96
21 | CCGACTGGGGCAGAAAGGTTTCCATACCATCCGG | -1.38
22 | TTACCAAGGTGAAAGGTTGTTGATGCACGCCTTG | 2.15
23 | GCAGACAGGTAAAACGCAGGTAACTCAGGGTGGC | 0.964
24 | AGTCAAAGTTCATGACGAGGTAACGTAAAGCACG | 4.23
25 | ATATGTAGGTTAATGGTCATTCAGGTTGGTTCGC | 0.905
26 | ACTATTAGTTGAGACAAGGGCAACCGATAGGTTG | 1.96
27 | CCGACTGGGGCATAAAGTTACCATAAGCCAGCCC | -0.417
28 | CGTCCACGGTCATAGGAGGTCAGTGAAGACAGAT | 4.28
29 | TAGCCTTGGTCATGGGCCAGTATACCACGCGAAC | -0.147
30 | TCTGCTAGGTCAACGATGATCAGCTAATCTGCTA | 2.64
31 | CCAGACAGGTGAAAGGTACCTCAGTCTGGTACGC | 0.325
32 | ATATGTAGGTTATCGGGTTATTCAGTTTGCGCAT | 1.78
33 | TCTTGTAGATCAAAGGATAAGAAAGCCGAAGCCT | -0.444
34 | TCTTGTAGATCAGCAGGTTAAGGAAGCTGGCCAA | 0.266
35 | GTGACTGGGGCAAAGCAGGTTACCATAAGGTTGG | 3.35
36 | ACAGACAGGTCAGTGAAGGTAACTCAGCTGGACG | 3.86
37 | ACTATTAGTTGACTTAGGGAAACCGATACGACGC | 0.625
38 | CCGTACGGGTCACGAGGTTATAGCACGACGAGCG | 3.75

Row | Sequence | PBM binding z-score
39 | TCAAGTTGGTCACGGAGGTCACACACGACGGGTA | 3.72
40 | CCAGACGGGTGAAAGGTAACTCAGTCTGGTACGC | 0.461
41 | CGTCCAAGGTCATAGAAGGTCAGTGAAGACAGAT | 5.07
42 | CCTACTGGGCCATTCAGAGGTCATTGACCATATG | 3.28
43 | ACTGACAGGTGAGTGAAGGTAACTCAGCTGGACG | 1.74
44 | ATACCAAGGTGGTCGTGAGGTCGTTGATACTAAC | 3.02
45 | AGTACGAGGGCACGCTGAGTTGATAGCAGAGTAG | 1.92
46 | TCGAGTAGGTTACCACTGGGGCATTCAGCTTTCT | 0.242
47 | AGTACAGGGTCACTAGGCCAGAGTAGGTACGAAT | 3.41
48 | CCTCGGAGGACAGTAGGTCAGAGCTGTCCGCTTT | 1.43
49 | AATACAGGGTCACTAGGCCGGAGTAGGTACGAAT | 3.4
50 | TCTGCTAGGTCAGCTGGTCAGCTAACGAGCTGCC | 1.8
51 | GCTAGCAGGCCATCTGGGTCACTCAATGACGGGC | 1.62
52 | TGAATGAGGTTAAAAATCAGGGAACGTGGCGTCG | 1.67
53 | GTACTAAGGTGAATAGGTCGTTGATGAGTAGGCG | 3.11
54 | TCATATAGGTAATAGAGGTGAAAGTCGGCATCTA | 1.91
55 | TCTAGTAGATCAATAGAGGTTAAGAAAGTGCGCT | 2.09
56 | CCTACTGGGCCAAAGGTCATTCATTCCAATGCTC | 3.3
57 | AGTCAAAGTTCACTAAGTAACGTAAGATTCAGCT | 1.55
58 | ACTAGCAGACCAAGGGTCACTCAAGATTAGTCCG | 2.42

system: THRa homodimer (NR concentration 90 nM); experiment: as above
How it was run: as §1

Row | Sequence | PBM binding z-score
59 | CCTCGGAGGACAGAAGGTCAGAACTGTCCGCTTT | 0.203
60 | CCTTACGGGTCAAGGTTATAGCGCGGGTGGTACG | 0.728
61 | CCGACTGGGGCAGAAAGGTTTCCATACCATCCGG | -0.951
62 | TTACCAAGGTGAAAGGTTGTTGATGCACGCCTTG | 0.748
63 | GCAGACAGGTAAAACGCAGGTAACTCAGGGTGGC | -0.354
64 | AGTCAAAGTTCATGACGAGGTAACGTAAAGCACG | 1.02
65 | ATATGTAGGTTAATGGTCATTCAGGTTGGTTCGC | 0.945
66 | ACTATTAGTTGAGACAAGGGCAACCGATAGGTTG | -0.191
67 | CCGACTGGGGCATAAAGTTACCATAAGCCAGCCC | -0.689
68 | CGTCCACGGTCATAGGAGGTCAGTGAAGACAGAT | 0.603
69 | TAGCCTTGGTCATGGGCCAGTATACCACGCGAAC | -0.424
70 | TCTGCTAGGTCAACGATGATCAGCTAATCTGCTA | 0.449
71 | CCAGACAGGTGAAAGGTACCTCAGTCTGGTACGC | -0.329
72 | ATATGTAGGTTATCGGGTTATTCAGTTTGCGCAT | 1.58
73 | TCTTGTAGATCAAAGGATAAGAAAGCCGAAGCCT | -0.847
74 | TCTTGTAGATCAGCAGGTTAAGGAAGCTGGCCAA | -0.666
75 | GTGACTGGGGCAAAGCAGGTTACCATAAGGTTGG | 0.631
76 | ACAGACAGGTCAGTGAAGGTAACTCAGCTGGACG | -0.151
77 | ACTATTAGTTGACTTAGGGAAACCGATACGACGC | 0.155
78 | CCGTACGGGTCACGAGGTTATAGCACGACGAGCG | 0.803

Row | Sequence | PBM binding z-score
79 | TCAAGTTGGTCACGGAGGTCACACACGACGGGTA | 2.55
80 | CCAGACGGGTGAAAGGTAACTCAGTCTGGTACGC | -0.444
81 | CGTCCAAGGTCATAGAAGGTCAGTGAAGACAGAT | 2.62
82 | CCTACTGGGCCATTCAGAGGTCATTGACCATATG | 1.45
83 | ACTGACAGGTGAGTGAAGGTAACTCAGCTGGACG | -0.42
84 | ATACCAAGGTGGTCGTGAGGTCGTTGATACTAAC | 2.64
85 | AGTACGAGGGCACGCTGAGTTGATAGCAGAGTAG | 0.295
86 | TCGAGTAGGTTACCACTGGGGCATTCAGCTTTCT | -0.96
87 | AGTACAGGGTCACTAGGCCAGAGTAGGTACGAAT | 1.04
88 | CCTCGGAGGACAGTAGGTCAGAGCTGTCCGCTTT | -0.152
89 | AATACAGGGTCACTAGGCCGGAGTAGGTACGAAT | 1.2
90 | TCTGCTAGGTCAGCTGGTCAGCTAACGAGCTGCC | -0.216
91 | GCTAGCAGGCCATCTGGGTCACTCAATGACGGGC | 0.249
92 | TGAATGAGGTTAAAAATCAGGGAACGTGGCGTCG | -0.0675
93 | GTACTAAGGTGAATAGGTCGTTGATGAGTAGGCG | 1.66
94 | TCATATAGGTAATAGAGGTGAAAGTCGGCATCTA | 0.432
95 | TCTAGTAGATCAATAGAGGTTAAGAAAGTGCGCT | -0.79
96 | CCTACTGGGCCAAAGGTCATTCATTCCAATGCTC | 1.06
97 | AGTCAAAGTTCACTAAGTAACGTAAGATTCAGCT | -0.0534
98 | ACTAGCAGACCAAGGGTCACTCAAGATTAGTCCG | -0.116
